BaF3 parental: parental Ba/F3 viability inhibition as JAK2V617F counter-screen | 220,000 tested, 1.1% active | CellTiter-Glo ATP luminescence | inhibition, % at 5.6 µM;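 active = inhibition above a per-campaign cutoff, the mean inhibition of all tested compounds plus 3 SD, cut at about 27% in these data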;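 also: 0% = DMSO wells and 100% = JAK Inhibitor I control wells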
IEC-6 tox: kills IEC-6 intestinal cells in KLF5 counter-screen. IEC-6 cytotoxicity, luminescence viability. inhibition, % at 5 µM. 290,000 tested, 0.78% active; in the data active = inhibition above about 22%;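 also: 0% = plate median of test compound wells and 100% = cytotoxic reference compound wells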
KLF5 inhibitor: suppresses KLF5 promoter-driven expression | 290,000 tested, 0.23% active | inhibition, % at 5 µM | DLD-1 KLF5 promoter-luciferase reporter, luminescence | AID 1700;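 active = inhibition above a per-plate limit of that plate's mean compound inhibition plus 3 SD, cut at about 60% in these data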;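 also: 0% = DMSO wells and 100% = LY294002 at 200 µM; higher means less KLF5 promoter-driven luciferase light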
DNA FID counter: displaces DNA intercalator in HCV helicase counter-screen. DNA fluorescent intercalator displacement, fluorescence. inhibition, % at 7.9 µM. 290,000 tested, 0.17% active. AID 1845; in the data active = inhibition above about 37%;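 also: 0% = vehicle and 100% = reference compound; higher means more ethidium bromide displaced from hairpin DNA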
GPR7 antagonist: antagonists of human GPR7 (neuropeptides B/W receptor 1); GPR7-expressing cells, fluorescence antagonist assay; inhibition, % at 4.4 µM; 290,000 tested, 1.1% active; AID 1861; in the data active = inhibition above about 16%, passing the limit was not always enough;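 also: cells stimulated with the agonist NPW; 0% = agonist with vehicle and 100% = vehicle without agonist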
Target sequence (P48145 whole entry, looked up): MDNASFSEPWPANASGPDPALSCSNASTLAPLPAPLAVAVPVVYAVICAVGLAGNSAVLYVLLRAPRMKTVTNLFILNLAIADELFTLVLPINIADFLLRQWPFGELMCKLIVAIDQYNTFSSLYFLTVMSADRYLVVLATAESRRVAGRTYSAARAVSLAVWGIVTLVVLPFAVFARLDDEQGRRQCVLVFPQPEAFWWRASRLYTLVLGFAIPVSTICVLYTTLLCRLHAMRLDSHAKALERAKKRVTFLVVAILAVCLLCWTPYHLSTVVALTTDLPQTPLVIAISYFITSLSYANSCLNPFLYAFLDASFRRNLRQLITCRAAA
Ba/F3 V617F tox: loss of viability in JAK2V617F-driven Ba/F3 cells; Ba/F3 EpoR-JAK2V617F viability, ATP luminescence; inhibition, % at 5.6 µM; 220,000 tested, 1.1% active;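 active = inhibition above the campaign mean plus 3 SD over all tested compounds, cut at about 24% in these data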;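 also: cytokine-independent growth of Ba/F3 cells driven by EpoR plus mutant JAK2; 0% = DMSO-treated cells and 100% = JAK inhibitor I control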
The depositor's hits bear a star; . = no result shown; ! = not confirmed by another sample. Sampled rows, rich in hits. Any-hit rate of the full collection: about 2.6%.

SMILES | BaF3 parental | IEC-6 tox | KLF5 inhibitor | DNA FID counter | GPR7 antagonist | Ba/F3 V617F tox
COC(=O)CN(C#N)c1nc(NC(C)C)nc(OC)n1 | 32* | -9 | -37 | -5 | -11 | 41*
O=C(Nc1ccc(NC(=O)c2ccccc2Cl)nc1)c1ccncc1 | 90* | 1 | -30 | -3 | 3 | -1
CCN1CCN(CCNC(=O)c2ccc(/C=C3/Sc4ccccc4N(Cc4cccc(Cl)c4)C3=O)cc2)CC1 | 4 | 0 | -31 | 39* | 13 | 12
CC1=C([N+](=O)[O-])C(c2cccc(Br)c2)C2=C(N1)c1ccccc1C2=O (configuration not stated) | 76* | 77* | 48 | 9 | -9 | 77*
COC(=O)N/N=C/c1cc(Br)ccc1O | 10 | 2 | -21 | -2 | -6 | 3
S=C(NCCc1ccccc1)Nc1cccc2cnccc12 | 42* | 11 | 4 | 2 | 7 | 17
Nc1nc2nc(SCC(=O)N3CCCc4ccccc43)[nH]c2c(=O)[nH]1 | 0 | 5 | -20 | -3 | -9 | -4
CN1/C(=C\C=N\NC(=O)c2ccc(O)cc2)C(C)(C)c2ccccc21 | 42* | 3 | -10 | -8 | -6 | 37*
COc1cccc(COc2cc3ccccc3nc2C)c1 | 43* | 6 | 36 | -18 | 18 | 42*
CCN1CCCC1CNC(=O)C(=O)NC1CC1 (configuration not stated) | -1 | 2 | -23 | 3 | 0 | -4
CCNC(=O)c1ccc2c(c1)C1C3CCC(C3)C1C(c1ccccc1)N2 (configuration not stated) | 9 | 6 | 2 | 96* | -3 | 2
C=CCNC(=S)/N=c1/ccccn1CC | 29* | -6 | 9 | -6 | 3 | 15
CCOc1cc(NC(=O)c2ccco2)c(OCC)cc1NC(=O)c1ccco1 | . | -7 | 6 | -10 | 1 | .
COc1ccc(NC(=O)c2ccc(CNS(=O)(=O)c3cccc(OC)c3)cc2)cc1 | 4 | -4 | -37 | -10 | -2 | -3
Nc1cc(F)ccc1N1CCCCCC1 | 57* | -5 | -25 | 2 | 5 | 39*
CC1CCc2nc3ccc(S(=O)(=O)N4CCC(C(=O)O)CC4)cc3c(C(=O)O)c2C1 (configuration not stated) | . | -2 | -13 | -8 | -8 | .
c1cncc(Nc2c3ccccc3nc3ccccc23)c1 | . | 4 | 3 | 37* | -18 | .
Cc1nc2ccc(NS(=O)(=O)c3ccc4c(c3)OCCO4)cc2s1 | 53* | 14 | -41 | -3 | 15 | 42*
Cc1ccc(S(=O)(=O)Nc2ccc3nc(C)sc3c2)cc1 | 39* | 5 | -21 | -7 | -3 | 34*
O=C(OCCOc1ccccc1Cl)c1ccc(-n2cnnn2)cc1 | 1 | 4 | -27 | -10 | 17* | -4
Cc1nc2scc(-c3ccc(C(C)(C)C)cc3)c2c(=O)n1N | 3 | 14 | 0 | -26 | -6 | -3
O=S(=O)(Nc1ccncc1Cl)c1cc(Cl)ccc1Cl | 2 | 0 | 9 | -2 | 20* | -3
Cn1c(/C=C/c2ccc([N+](=O)[O-])o2)nc2ccccc2c1=O | 67* | 6 | -21 | -4 | 10 | 87*
CN1CCN(C(=O)/C=C/c2cccc(Cl)c2)CC1 | . | 2 | -29 | 1 | -5 | .
CC(C)=CCN1CCN(Cc2ccc(C#CC(C)(C)O)cc2)CC1CCO (configuration not stated) | 3 | -3 | -14 | 8 | 4 | -1
SMILES | BaF3 parental | IEC-6 tox | KLF5 inhibitor | DNA FID counter | GPR7 antagonist | Ba/F3 V617F tox
CC1(C)CC(=O)C(C(C2=C(O)CC(C)(C)CC2=O)c2ccc(O)c([N+](=O)[O-])c2)=C(O)C1 | 94* | -5 | -19 | -2 | -7 | 3
O=C(COc1ccc(S(=O)(=O)Nc2ccccc2)cc1)NCc1ccncc1 | 54* | -5 | -3 | -5 | -10 | -5
OCCC1CN(Cc2cccc(C(F)(F)F)c2)CCN1Cc1ccccc1 (configuration not stated) | 3 | 0 | -35 | 5 | 0 | -1
CCN(CC)S(=O)(=O)c1cccc(C(=O)N[C@H](C(=O)Nc2nc3ccccc3s2)C(C)C)c1 | 5 | -2 | -21 | -3 | -11 | 4
COc1ccc(-c2ncncc2-c2csc(C)n2)c(O)c1 | 32* | -2 | -12 | -7 | 17* | -2
O=C(NNC1CC(=O)N(c2ccc3c(c2)OCCO3)C1=O)c1ccccc1 (configuration not stated) | 5 | 2 | -28 | 2 | -6 | 5
CN1/C(=C\C(=O)c2ccco2)C(C)(C)c2ccccc21 | 65* | 9 | -6 | -8 | 24 | 72*
COc1ccc(CN(C)C(=S)Nc2ccc(Cl)cc2)cc1 | 36* | -1 | -23 | -8 | -4 | 39*
O=C(COC(=O)CCc1c[nH]c2ccccc12)NC(c1ccccc1)c1ccccc1 | 76* | -5 | -25 | -18 | -1 | 0
COC(=O)c1ccc(NC(=O)CSc2nnc(COc3ccc4c(c3)CCCC4)o2)cc1 | 96* | -6 | 7 | 1 | -10 | -3
COc1ccc2cc3[n+](cc2c1OC)CCc1cc2c(cc1-3)OCO2 | 63* | -10 | 3 | 0 | -4 | 72*
COc1cccc(-n2c(SC)nnc2-c2cnccn2)c1 | 0 | -10 | -22 | -5 | -14 | -3
COc1cc(C)nc(N2CCCC(C(=O)Nc3cccc(Cl)c3Cl)C2)n1 (configuration not stated) | 11 | -2 | -18 | 1 | 16* | 8
CCCNc1nc2nc3ccccn3c(=O)c2cc1C(=O)NCCN1CCOCC1 | . | -22 | -27 | 40* | -8 | .
Fc1ccc(-n2cc(-c3ccccc3)[n+]3c2SCC3)cc1 | 79* | -5 | -12 | -2 | -14 | 49*
O=C(COc1ccccc1Cl)N1CCN(c2ccc(F)cc2)CC1 | 93* | -1 | -11 | -22 | -9 | 0
O=S(=O)(Cc1ccccc1)N1CCn2c(nc3ccccc32)C1 | 2 | -1 | -23 | -1 | -13 | -3
COc1ccc(S(=O)(=O)NNC(=O)c2csc(-n3nc(C)cc3C(F)(F)F)n2)cc1 | 2 | 3 | 2 | -24 | -13 | -2
CC1=C(C)CC(C(=O)NCC(=O)c2ccccc2)C(C(=O)O)C1 (configuration not stated) | 2 | 0 | -38 | -1 | 0 | -4
CCCOCc1ccc(O)c2ncccc12 | 3 | 2 | 16 | -6 | 4 | -4
CCOc1cc(C2C3=C(CCCC3=O)N(C)C3=C2C(=O)CCC3)cc(Cl)c1O | 58* | 6 | -9 | -11 | 3 | 58*
FC(F)(F)c1ccccc1-n1c(CN2CCCCC2)n[nH]c1=S | -14 | -6 | 4 | -5 | -3 | 0
O=C(C[n+]1cccc(CNC(=O)c2ccc(OC(F)F)cc2)c1)c1ccccc1 | 11 | 7 | -33 | 15 | -12 | 2
CCOC(=O)C1CCN(C(=O)CN(Cc2ccc(Cl)cc2)S(C)(=O)=O)CC1 | 5 | -5 | -47 | -21 | -10 | -2
Cc1ccc(-c2cn(-c3ccc(SC(F)F)cc3)c3[n+]2CCC3)cc1 | 66* | 3 | -9 | 5 | -10 | 67*
O=C(Nc1ccc(Cl)c(Cl)c1)c1cccc(S(=O)(=O)NCc2cccnc2)c1 | 8 | -7 | -30 | -5 | 30* | 0
